# ChEMBL document CHEMBL4513216, “Probing the Open Global Health Chemical Diversity Library for Multistage-Active Starting Points for Next-Generation Antimalarials” (ACS Infect Dis, 2020)
# The campaign covered roughly 65,000 compounds. About 2,100 (3.2%) showed an effect of 50% or more. The median lay at about -52%. Many of the other results were omitted from the sample, so strong results are more common in it than they were.
# System: Plasmodium falciparum
# Experiment: Screen against P. falciparum Asexual Blood Stage (ABS), at 5uM
# Format: functional, Dd2
# Conditions: tested at 5 uM
row,Compound,INHIBITION [%]
1,COc1cc(N2CCCC(CO)(Cc3ccccc3F)C2)ncn1 (stereo not drawn),-43.6
2,Brc1cc2c(cc1CN1CCC(N3CCCCC3)CC1)OCCO2,61.5
3,O=C(NCc1cccnc1)[C@@H]1C[C@H]2[C@H](CCN2c2ncccn2)O1,-112
4,COCCOCC1(CNCc2ccc(OC)cc2)C[C@@H](O)[C@@H](O)C1 (stereo partly drawn),-77.3
5,Cc1nccc(NCc2cncc3c2CCN(CC2CCOC2)C3)n1 (stereo not drawn),-81.6
6,Cc1cccc(C(CNC(=O)NCc2cc[nH]n2)N2CCOCC2)c1 (stereo not drawn),53
7,c1ccc(OCCCNCc2cccs2)nc1,19.1
8,Cc1ccccc1COCCOCn1c(C)cc(=O)[nH]c1=O,-70.8
9,CC(C)Cn1cncc1CNC(=O)c1cccc(CC2CCNCC2)c1,-83.2
10,COCC(=O)Nc1ccc(-c2noc([C@@H]3CCCN3)n2)cn1,52.6
11,Cc1csc(N2CCN(CC(=O)Nc3ccncc3)CC2C)n1 (stereo not drawn),-32.7
12,CN(C)CC1(O)CCN(C(=O)Cc2ccc3c(c2)CCC3)C1 (stereo not drawn),-116
13,CCN1CCN(CC(C)(O)c2cccc(C(F)(F)F)c2)CC1 (stereo not drawn),61.4
14,COc1cc(-c2ccc(F)c3c2OC(CN)C3)cc(OC)c1OC (stereo not drawn),-12.8
15,O=C(NC1CCC1)[C@H]1CCS(=O)(=O)[C@@H]2CN(CCc3ccccc3)C[C@H]12,-96.2
16,COCC(NC(=O)c1cn(-c2cccc(Cl)c2F)nn1)C1CC1 (stereo not drawn),-24.2
17,CCn1nc(C)c2c1cnn2CCNS(=O)(=O)c1cccs1,-54.4
18,CC(OCC1CC1)C(=O)Nc1ncccc1I (stereo not drawn),-86.5
19,CN(C(=O)CN1CCOC(Cn2cccn2)C1)c1nccs1 (stereo not drawn),-24.5
20,CCC(CN1CCCC1)n1cncc1-c1cnn(Cc2ccccc2)c1 (stereo not drawn),44.8
21,O=C(NCc1ccncc1)Nc1cc(C(F)(F)F)c[nH]c1=O,-57.7
22,O=C1CC(c2ccc(C(=O)O)cc2)c2c(sc3c2CCCC3)N1 (stereo not drawn),-3.15
23,COc1nn(C)c2c1CCCN(C(=O)c1ccc3ccccc3n1)C2,-94.4
24,O=C(Cn1cc(I)cn1)N1CCCCCC1,-34.7
25,CCC(N)C(=O)N1CCC(OCc2ccc(Cl)c(Cl)c2)CC1 (stereo not drawn),65.5
26,CCCn1cc(CNCC(c2ccc(C)s2)N2CCOCC2)cn1 (stereo not drawn),56.8
27,CC(C)Cn1nc(-c2ccc(C(=O)O)cc2)cc1-c1ccc(F)cc1,-57.3

row,Compound,INHIBITION [%]
1,O=C(CN1CCOC(Cn2cccn2)C1)NCc1ccco1 (stereo not drawn),-88.2
2,CCc1cnc(C)nc1NCCN1CCCCCC1,44.7
3,COCCN1C(=O)[C@]2(CC[C@@H]3CN(Cc4ccccc4F)C[C@@H]32)N=C1C,-37.9
4,CCOCC1CN(C(=O)c2cccs2)Cc2cnn(CC3CC3)c21 (stereo not drawn),18.5
5,Cc1ccc(CN2CCc3onc(C(=O)NCCN(C)C)c3C2)o1,-43.9
6,CC(CNC(=O)c1ccc(=O)[nH]n1)N1CCc2ccccc21 (stereo not drawn),-120
7,Cc1cc(NC(=O)CCn2nc(C)c3ccccc32)n(C(C)C)n1,-75.1
8,Cc1cc(N2CCCC(O)(CN(C)C)CC2)nc(-c2ccccc2)n1 (stereo not drawn),57.4
9,COCCNC(=O)C1(Cc2ccccc2-c2ccncc2)CCOCC1,-10.1
10,CC1(c2ccccc2)CCCN(Cc2cncn2C2CC2)C1 (stereo not drawn),67.2
11,CN(Cc1ccccc1)CC(O)Cn1cnc2sccc2c1=O (stereo not drawn),62.1
12,CN1CC2(CCCN(c3nc(N)nc4c3CCCC4)C2)OC1=O (stereo not drawn),-29.7
13,Cc1[nH]c2ccc(C#N)cc2c1CCNc1ncnc2c1CCNCC2,-19.3
14,CN(C)C1CC2(CCN(C(=O)C3(C#N)CC3)CC2)c2ccccc21 (stereo not drawn),-28.5
15,CNc1cncc(C2CCN(C(=O)c3coc(C)n3)CC2)n1,-43
16,COCCNc1ncc(-c2cccc(OC)c2)c(-c2nccn2C)n1,69.3
17,Cc1cc(N(C)CCCn2cccn2)nc(N)n1,26.7
18,CC(C)n1nc(Cn2cccc2)c2c1CN(Cc1ccoc1)C2,-92.6
19,Cc1cccc(CN2C[C@@H](CN3CCCN(C)CC3)[C@@H](CO)C2)n1,-29.5
20,NC(=O)c1ccc(C(=O)N2CCCCC2Cn2cccn2)s1 (stereo not drawn),-33.2
21,CCC(Nc1ccc(CCN2CCCCC2)cc1)C(N)=O (stereo not drawn),1.58
22,COC(=O)c1cccc(C(=O)N(CCC#N)CC(C)(C)C)c1,-61.6
23,CCc1nc2c(c(NC3CCC3)n1)CCN(C(=O)CO)CC2,-35.7
24,CCS(=O)(=O)N1CCCC2(COCCN(c3ccccn3)C2)C1 (stereo not drawn),-1.4
25,CC1CCCN(Cc2csc(-c3ncccn3)n2)CC1 (stereo not drawn),-29.2
26,CN(c1ccc(Cl)c(C(=O)NCCCN2CCOCC2)c1)S(C)(=O)=O,-93.1
